The supplement of paper PMC12350171
Where a name gives a salt, the structure may show the parent alone.

Columns and labels:
Conditions in all cases: 20 µM
P. vulgatus RND KO = assay: growth AUC normalised to DMSO control (median) (fraction of control); higher = less growth inhibition, active = hit call of the paper
In short: (§1)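 Anaerobic growth was tracked hourly at OD578 for 24 h in 96-well plates of mGAM seeded at OD578 0.01 with each approved-drug library compound at 20 μM and 1% DMSO. Strains had first been passaged twice overnight without oxygen. Three biological replicates were run. The reported median is the area under the curve, calculated by the trapezoidal rule on curves truncated at entry into stationary phase and normalised to vehicle wells on the same plate.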

P. vulgatus WT = assay: as above
In short: as §1

[1] = tested on: S. enterica typhimurium WT; assay: as above
In short: as §1

[2] = tested on: S. enterica typhimurium tolC KO; assay: as above
In short: as §1

Shigella flexneri = assay: growth AUC normalised to DMSO control (fraction of control); higher = less growth inhibition, active = hit call of the paper
In short: (§2)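 After two anaerobic passages, pathogens were added at a starting OD578 of 0.01 to pre-reduced mGAM plates holding compound at 20 μM with 1% DMSO; hemin and NAD were supplemented for Haemophilus parainfluenzae. Sealed with breathable membranes, plates were read at OD578 hourly for 24 h, in three biological replicates. The trapezoidal rule, applied up to the exponential-to-stationary transition, gave the growth-curve AUC, which was normalised to DMSO controls on the same plate.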

Vibrio cholerae = assay: as above
In short: as §2

[3] = tested on: Yersinia pseudotuberculosis; assay: as above
In short: as §2

Measured: growth AUC normalised to DMSO control
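Wherever growth AUC normalised to DMSO control (median) is given: active when median AUC fell below 0.1.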

CO/N=C1\CN(c2nc3c(cc2F)c(=O)c(C(=O)O)cn3C2CC2)CC1CN (centres undefined) [Gemifloxacin mesylate]
active: P. vulgatus RND KO 0.0152 | P. vulgatus WT 0.0136 | [1] 0.0112 | [2] 0.0027

N[C@@H](Cc1ccc(O)c(O)c1)C(=O)O [Levodopa]
inactive: Shigella flexneri 1 | Vibrio cholerae 0.991 | [3] 0.99 | P. vulgatus RND KO 1.01 | P. vulgatus WT 0.996 | [1] 0.973 | [2] 0.996

COC(=O)N/N=C/c1c[n+]([O-])c2ccccc2[n+]1[O-] [Carbadox]
inactive: [1] 0.558 | [2] 0.591
active: P. vulgatus RND KO 0.0197 | P. vulgatus WT 0.0112

Cc1cn([C@H]2C[C@H](N=[N+]=[N-])[C@@H](CO)O2)c(=O)[nH]c1=O [Zidovudine]
active: Shigella flexneri 0.155 | [3] 0.781
inactive: Vibrio cholerae 0.956 | P. vulgatus WT 0.986 | [1] 0.304

CNCc1cc(-c2ccccc2F)n(S(=O)(=O)c2cccnc2)c1 [Vonoprazan]
inactive: P. vulgatus RND KO 1.02 | P. vulgatus WT 1.04 | [1] 1 | [2] 0.995

O=c1[nH]c(=O)n([C@H]2C[C@H](O)[C@@H](CO)O2)cc1C(F)(F)F [Trifluridine]
inactive: Shigella flexneri 1.01 | Vibrio cholerae 1.05 | [3] 0.997 | P. vulgatus RND KO 0.13 | P. vulgatus WT 0.123 | [1] 0.964 | [2] 0.958

CCC1(c2ccccc2)C(=O)NCNC1=O [Primidone]
inactive: Shigella flexneri 0.971 | Vibrio cholerae 0.976 | [3] 0.951 | P. vulgatus RND KO 1 | P. vulgatus WT 1 | [1] 1 | [2] 0.997

Cc1ccc(=O)n(-c2ccccc2)c1 [Pirfenidone]
inactive: P. vulgatus RND KO 0.932 | P. vulgatus WT 0.875 | [1] 1 | [2] 1

CC(C)=C/C(C)=N/Nc1nncc2ccccc12 [Budralazine]
inactive: P. vulgatus RND KO 1.02 | P. vulgatus WT 1.08 | [1] 0.999 | [2] 0.989

CC(C)(C)CC(C)(C)c1ccc(O)c(Cc2ccc(Cl)cc2Cl)c1 [Clofoctol]
inactive: P. vulgatus RND KO 0.619 | P. vulgatus WT 0.581 | [1] 0.995 | [2] 1.02

CN(C)c1cc(NC(=O)CNC(C)(C)C)c(O)c2c1C[C@H]1C[C@H]3[C@H](N(C)C)C(=O)C(C(N)=O)=C(O)[C@@]3(O)C(=O)C1=C2O [Tigecycline]
inactive: P. vulgatus RND KO 0.987 | P. vulgatus WT 0.997 | [1] 0.995 | [2] 0.997

O=C(C1CCCCC1)N1CC(=O)N2CCc3ccccc3C2C1 (centres undefined) [Praziquantel]
inactive: [3] 0.996 | P. vulgatus RND KO 0.997 | P. vulgatus WT 1.03 | [1] 1.01 | [2] 0.997

CSc1nc2cc(Cl)c(Oc3cccc(Cl)c3Cl)cc2[nH]1 [Triclabendazole]
inactive: P. vulgatus WT 0.129 | [1] 0.991
active: P. vulgatus RND KO 0.0625 | [2] 0.0431

CCCSS/C(CCO)=C(/C)N(C=O)Cc1cnc(C)nc1N [Prosultiamine]
inactive: P. vulgatus RND KO 1.09 | P. vulgatus WT 1.06 | [1] 0.997 | [2] 1.02

CCc1oc2ccccc2c1C(=O)c1ccc(O)cc1 [Benzarone]
inactive: P. vulgatus RND KO 0.881 | P. vulgatus WT 0.794 | [1] 1 | [2] 0.858

Cc1ncc([N+](=O)[O-])n1CCO [Metronidazole]
active: P. vulgatus RND KO 0.0156 | P. vulgatus WT 0.0126
inactive: [3] 1 | [1] 1.04 | [2] 0.991

C=C(CC)C(=O)c1ccc(OCC(=O)O)c(Cl)c1Cl [Ethacrynic acid]
inactive: Shigella flexneri 0.998 | Vibrio cholerae 1.02 | P. vulgatus RND KO 0.994 | P. vulgatus WT 1.01 | [1] 1 | [2] 1.02

CCCC(=O)Nc1ncnc2c1ncn2[C@@H]1O[C@@H]2COP(=O)(O)O[C@H]2[C@H]1OC(=O)CCC [Bucladesine sodium salt]
inactive: Shigella flexneri 1 | Vibrio cholerae 1.01 | [3] 0.998 | P. vulgatus RND KO 1.02 | P. vulgatus WT 1.01 | [1] 1.01 | [2] 1.01

C[C@H]1[C@H](NC(=O)/C(=N\OC(C)(C)C(=O)O)c2csc(N)n2)C(=O)N1S(=O)(=O)O [Aztreonam]
active: Shigella flexneri 0.0599 | Vibrio cholerae 0.773 | [3] 0.135
inactive: P. vulgatus WT 0.134

O=c1cc(-c2ccc(O)c(O)c2)oc2cc(O)cc(O)c12 [Luteolin]
inactive: Shigella flexneri 1 | Vibrio cholerae 0.976 | [3] 0.978 | P. vulgatus RND KO 0.987 | P. vulgatus WT 1.02 | [1] 0.993 | [2] 0.878

CC(C)(C)NCC(O)CSc1nc(-c2ccc(C(N)=O)s2)cs1 (centres undefined) [Arotinolol hydrochloride]
inactive: P. vulgatus RND KO 1.02 | P. vulgatus WT 1 | [1] 0.996 | [2] 1.01

CCCSc1nc(N[C@@H]2C[C@H]2c2ccc(F)c(F)c2)c2nnn([C@@H]3C[C@H](OCCO)[C@@H](O)[C@H]3O)c2n1 [Ticagrelor]
inactive: P. vulgatus RND KO 0.786 | P. vulgatus WT 0.544 | [1] 1.03 | [2] 0.899

Cn1c(=O)cc(N2CCC[C@@H](N)C2)n(Cc2ccccc2C#N)c1=O [Alogliptin benzoate]
inactive: P. vulgatus RND KO 0.981 | P. vulgatus WT 0.971 | [1] 0.991 | [2] 0.992

N=C(N)c1ccc(OCCCCCOc2ccc(C(=N)N)cc2)cc1 [Pentamidine isethionate]
inactive: Shigella flexneri 0.984 | Vibrio cholerae 1.02 | [3] 1.02 | P. vulgatus RND KO 0.591 | P. vulgatus WT 0.749 | [1] 0.999 | [2] 0.985

CC(C)c1nc(N(C)S(C)(=O)=O)nc(-c2ccc(F)cc2)c1/C=C/[C@@H](O)C[C@@H](O)CC(=O)O [Rosuvastatin]
inactive: P. vulgatus RND KO 1.01 | P. vulgatus WT 1.03 | [1] 1.01 | [2] 1.01

COC(=O)C1=C(C)NC(C)=C(C(=O)OC2CCCN(Cc3ccccc3)C2)C1c1cccc([N+](=O)[O-])c1 (centres undefined) [Benidipine hydrochloride]
inactive: P. vulgatus RND KO 1.01 | P. vulgatus WT 0.968 | [1] 0.993 | [2] 0.961

CO[C@@H]1[C@@H](O[C@@H]2O[C@H](C)[C@@H](O[C@H]3C[C@@](C)(O)[C@@H](O)[C@H](C)O3)[C@H](N(C)C)[C@H]2O)[C@@H](CC=O)C[C@@H](C)[C@@H](O[C@H]2CC[C@H](N(C)C)[C@@H](C)O2)/C=C/C=C/C[C@@H](C)OC(=O)C[C@H]1OC(C)=O [Acetyl spiramycin]
active: P. vulgatus RND KO 0.0119 | P. vulgatus WT 0.00707
inactive: [1] 0.991 | [2] 0.65

C[C@@H](O)[C@H]1C(=O)N2C(C(=O)O)=C(S[C@@H]3CN[C@H](CNS(N)(=O)=O)C3)[C@H](C)[C@H]12 [Doripenem monohydrate]
active: P. vulgatus RND KO 0.00779 | P. vulgatus WT 0.00747 | [1] 0.00575 | [2] 0.00595

CC(=O)Oc1cc2c(s1)CCN(C(C(=O)C1CC1)c1ccccc1F)C2 (centres undefined) [Prasugrel]
inactive: P. vulgatus RND KO 1.06 | P. vulgatus WT 1.07 | [1] 1.03 | [2] 1.01

O=C1[C@@H]2[C@H]3CC[C@H](C3)[C@@H]2C(=O)N1CCCCN1CCN(c2ncccn2)CC1 [Tandospirone]
inactive: P. vulgatus RND KO 1.07 | P. vulgatus WT 1.05 | [1] 1.01 | [2] 0.996

O=C1[C@H](CC[C@H](O)c2ccc(F)cc2)[C@@H](c2ccc(O)cc2)N1c1ccc(F)cc1 [Ezetimibe]
inactive: P. vulgatus RND KO 0.901 | P. vulgatus WT 0.918 | [1] 1 | [2] 0.828

Cn1c(NCCN(CCO)CCCc2ccc([N+](=O)[O-])cc2)cc(=O)n(C)c1=O [Nifekalant]
inactive: P. vulgatus RND KO 1.06 | P. vulgatus WT 1.03 | [1] 1.02 | [2] 1

CC(C)OC(=O)CCC/C=C\C[C@@H]1[C@@H](CC[C@@H](O)CCc2ccccc2)[C@H](O)C[C@@H]1O [Latanoprost]
inactive: P. vulgatus RND KO 0.958 | P. vulgatus WT 0.966 | [1] 1.01 | [2] 0.896

CC[C@H]1OC(=O)C[C@@H](O)[C@H](C)[C@@H](O[C@@H]2O[C@H](C)[C@@H](O[C@H]3C[C@@](C)(O)[C@@H](O)[C@H](C)O3)[C@H](N(C)C)[C@H]2O)[C@@H](CC=O)C[C@@H](C)C(=O)/C=C/C(C)=C/[C@@H]1CO[C@@H]1O[C@H](C)[C@@H](O)[C@@H](OC)[C@H]1OC [Tylosin]
inactive: [1] 0.997 | [2] 0.721
active: P. vulgatus RND KO 0.015 | P. vulgatus WT 0.0123
